# Laboratory results reported in the supplement of paper PMC8728848.
# Only a selection was taken, and the strongest signals are over-represented in it overall.
# Columns and labels:
# Assay in all cases: glycan array binding signal (z-score within array); higher = stronger binding
# Settings in all cases: glycan notation: IUPAC condensed, linker removed
# [1] = target: Fuc(a1-2)Gal(b1-3)GlcNAc(b1-3)[Gal(b1-4)GlcNAc(b1-6)]Gal(b1-4)Glc
# How it was run: (§1)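 Columns mapping to the same glycan were averaged after glycan names were converted to IUPAC-condensed notation. The data come from 3228 arrays in the Consortium for Functional Glycomics database, limited to those with an available protein sequence. Binding is reported as a within-array Z-score averaged across arrays of one protein sequence and across linkers.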
# [2] = target: Fuc(a1-2)Gal(b1-4)GlcNAc(b1-3)Gal(b1-4)GlcNAc
# How it was run: as §1
# [3] = target: Fuc(a1-2)Gal(b1-4)GlcNAc6S
# How it was run: as §1
# [4] = target: Fuc(a1-2)Gal(b1-4)[Fuc(a1-3)]GlcNAc(b1-2)[Fuc(a1-2)Gal(b1-4)[Fuc(a1-3)]GlcNAc(b1-4)]Man(a1-3)[Fuc(a1-2)Gal(b1-4)[Fuc(a1-3)]GlcNAc(b1-2)Man(a1-6)]Man(b1-4)GlcNAc(b1-4)GlcNAc
# How it was run: as §1
# [5] = target: Fuc(a1-2)[Gal(a1-3)]Gal(b1-4)GlcNAc
# How it was run: as §1
# [6] = target: Fuc(a1-3)[Gal(b1-4)]GlcNAc(b1-2)Man(a1-3)[Fuc(a1-3)[Gal(b1-4)]GlcNAc(b1-2)Man(a1-6)]Man(b1-4)GlcNAc(b1-4)GlcNAc
# How it was run: as §1
# [7] = target: Fuc(a1-3)[Gal(b1-4)]GlcNAc(b1-2)Man(a1-3)[Fuc(a1-3)[Gal(b1-4)]GlcNAc(b1-2)Man(a1-6)]Man(b1-4)GlcNAc(b1-4)[Fuc(a1-6)]GlcNAc
# How it was run: as §1
# [8] = target: Fuc(a1-3)[Gal(b1-4)]GlcNAc(b1-6)GalNAc
# How it was run: as §1
# [9] = target: Gal(a1-3)Gal
# How it was run: as §1
# [10] = target: Gal(a1-3)Gal(b1-4)GlcNAc(b1-2)Man(a1-3)[Gal(a1-3)Gal(b1-4)GlcNAc(b1-2)Man(a1-6)]Man(b1-4)GlcNAc(b1-4)GlcNAc
# How it was run: as §1
# [11] = target: Gal(a1-3)[Gal(a1-4)]Gal(b1-4)GlcNAc
# How it was run: as §1
# [12] = target: Gal(a1-6)Glc
# How it was run: as §1
# [13] = target: Gal(b1-3)GlcNAc(b1-2)[Gal(b1-3)GlcNAc(b1-6)]Man(a1-6)[Gal(b1-3)GlcNAc(b1-2)Man(a1-3)]Man(b1-4)GlcNAc(b1-4)GlcNAc
# How it was run: as §1
# [14] = target: Gal(b1-3)GlcNAc(b1-3)Gal(b1-3)GlcNAc
# How it was run: as §1
# [15] = target: Gal(b1-3)GlcNAc(b1-3)Gal(b1-4)GlcNAc(b1-3)Gal(b1-4)GlcNAc(b1-2)[Gal(b1-3)GlcNAc(b1-3)Gal(b1-4)GlcNAc(b1-3)Gal(b1-4)GlcNAc(b1-6)]Man(a1-6)[Gal(b1-3)GlcNAc(b1-3)Gal(b1-4)GlcNAc(b1-3)Gal(b1-4)GlcNAc(b1-2)Man(a1-3)]Man(b1-4)GlcNAc(b1-4)[Fuc(a1-6)]GlcNAc
# How it was run: as §1
# [16] = target: Gal(b1-3)GlcNAc(b1-3)Gal(b1-4)GlcNAc(b1-6)[Gal(b1-3)GlcNAc(b1-3)]Gal(b1-4)Glc
# How it was run: as §1
# [17] = target: Gal(b1-3)GlcNAc(b1-6)[Gal(b1-3)]GalNAc
# How it was run: as §1
# [18] = target: Gal(b1-3)[Neu5Ac(b2-6)]GalNAc
# How it was run: as §1
# [19] = target: Gal(b1-4)GlcNAc(b1-3)Gal(b1-4)GlcNAc(b1-3)Gal(b1-4)GlcNAc(b1-2)Man(a1-3)[Gal(b1-4)GlcNAc(b1-3)Gal(b1-4)GlcNAc(b1-3)Gal(b1-4)GlcNAc(b1-2)Man(a1-6)]Man(b1-4)GlcNAc(b1-4)GlcNAc
# How it was run: as §1
# [20] = target: Gal(b1-4)GlcNAc(b1-3)Gal(b1-4)GlcNAc(b1-3)Gal(b1-4)GlcNAc(b1-3)Gal(b1-4)GlcNAc(b1-3)Gal(b1-4)GlcNAc(b1-2)[Gal(b1-4)GlcNAc(b1-3)Gal(b1-4)GlcNAc(b1-3)Gal(b1-4)GlcNAc(b1-3)Gal(b1-4)GlcNAc(b1-3)Gal(b1-4)GlcNAc(b1-6)]Man(a1-6)[Gal(b1-4)GlcNAc(b1-3)Gal(b1-4)GlcNAc(b1-3)Gal(b1-4)GlcNAc(b1-3)Gal(b1-4)GlcNAc(b1-3)Gal(b1-4)GlcNAc(b1-2)Man(a1-3)]Man(b1-4)GlcNAc(b1-4)[Fuc(a1-6)]GlcNAc
# How it was run: as §1
# [21] = target: Gal(b1-4)GlcNAc6P
# How it was run: as §1
# [22] = target: Gal3S(b1-3)GalNAc
# How it was run: as §1
# [23] = target: Gal3S(b1-4)Glc
# How it was run: as §1
# [24] = target: Gal3S(b1-4)[Fuc(a1-3)]Glc6S
# How it was run: as §1
# [25] = target: Gal3S4S(b1-4)GlcNAc
# How it was run: as §1
# [26] = target: Gal3S6S(b1-4)GlcNAc
# How it was run: as §1
binder,measurement,setting,value
"Ovorubin (Pomacea canaliculata), J7I2T6 (protein) MFVATSLLLAIATLVVRASPHNYLIMDIEPPKSVSERDILNLLSPLQVKHSFRVTGSTRLLIVIRLDAQSYEKLDEITVPGKVEVIPAVNMADTMERCGVSWPRVELTDDNVTLFESESTLTDVTKEQLKAMLIGYGEHMSGLLQAHRFEYYQAAGATPHRHFVFVNSVPDEIEVFGREGVDIWGGPGEFVVKPQYVTRI",glycan array binding signal (z-score),[1],0.184
same,glycan array binding signal (z-score),[2],0.006
same,glycan array binding signal (z-score),[3],0.049
same,glycan array binding signal (z-score),[4],0.485
same,glycan array binding signal (z-score),[5],-0.498
same,glycan array binding signal (z-score),[6],0.055
same,glycan array binding signal (z-score),[7],-0.362
same,glycan array binding signal (z-score),[8],0.355
same,glycan array binding signal (z-score),[9],-0.576
same,glycan array binding signal (z-score),[10],0.572
same,glycan array binding signal (z-score),[11],7.96
same,glycan array binding signal (z-score),[12],-1.13
same,glycan array binding signal (z-score),[13],4.93
same,glycan array binding signal (z-score),[14],-0.763
same,glycan array binding signal (z-score),[15],2.9
same,glycan array binding signal (z-score),[16],-0.801
same,glycan array binding signal (z-score),[17],0.3
same,glycan array binding signal (z-score),[18],-0.862
same,glycan array binding signal (z-score),[19],0.387
same,glycan array binding signal (z-score),[20],2.67
same,glycan array binding signal (z-score),[21],-0.461
same,glycan array binding signal (z-score),[22],0.802
same,glycan array binding signal (z-score),[23],-0.766
same,glycan array binding signal (z-score),[24],3.72
same,glycan array binding signal (z-score),[25],9.33
same,glycan array binding signal (z-score),[26],4.31
